# Assay results taken from the supplement of paper PMC11383364.
# Tested on: SUM149
# Experiment: percent difference in area under dose-response curve of relative cell number, RPMI vs HPLM; higher = drug relatively more effective in HPLM than RPMI (negative = less effective in HPLM)
# Conditions: treatment time: 72 h; dose range: 10-point, 1 nM to 20 µM; media compared: RPMI vs HPLM
row,Structure (SMILES),percent difference in area under dose-response curve
1,CCC[C@H](Nc1nc(-c2ccc(NC(=O)NCC)c(OC)c2)ncc1C)c1cccnc1,-15.1%
2,FC(F)c1nc2ccccc2n1-c1nc(N2CCOCC2)nc(N2CCOCC2)n1,1.79%
3,O=C(CCCCCCC(=O)Nc1ccc([C@H]2O[C@@H](CSc3nc(-c4ccccc4)c(-c4ccccc4)o3)C[C@@H](c3ccc(CO)cc3)O2)cc1)NO [Tubacin],-4.43%
4,Cc1ccc(NC(=O)c2ccc(CN3CCN(C)CC3)cc2)cc1Nc1nccc(-c2cccnc2)n1 [Imatinib_Mesylate],-3.71%
5,CC(=O)Nc1nc(C)c(-c2ccc(Cl)c(S(=O)(=O)NCCO)c2)s1,-8.79%
6,NC(=O)Nc1cc(-c2cccc(F)c2)sc1C(=O)N[C@H]1CCCNC1,-2.68%
7,CN1CCC(CNc2ccc3ncc(-c4cccc(OC(F)(F)F)c4)n3n2)CC1 [SGI1776_free_base],-10.5%
8,CN(CC(=O)N(Cc1ccc(C2CCCCC2)cc1)c1ccc(C(=O)O)cc1)S(=O)(=O)c1c(F)c(F)c(F)c(F)c1F,3.06%
9,Nc1ncn([C@H]2C[C@H](O)[C@@H](CO)O2)c(=O)n1 [Decitabine],-25.4%
10,C=C(c1ccc(C(=O)O)cc1)c1cc2c(cc1C)C(C)(C)CCC2(C)C [Bexarotene],-2.87%
11,Cc1nc(Nc2n[nH]c3c2CN(C(=O)N[C@H](CN(C)C)c2ccccc2)C3(C)C)c2sccc2n1,-62.7%
12,CCc1c2c(nc3ccc(OC(=O)N4CCC(N5CCCCC5)CC4)cc13)-c1cc3c(c(=O)n1C2)COC(=O)[C@]3(O)CC [Irinotecan_HCl_Trihydrate],-10.1%
13,Nc1ccn([C@@H]2C=C(CO)[C@@H](O)[C@H]2O)c(=O)n1 [Cyclopentenyl_cytosine],2.58%
14,Cc1cnc(-c2cnc(NCCNc3ccc(C#N)cn3)nc2-c2ccc(Cl)cc2Cl)[nH]1,7.14%
15,Cc1ccc(S(=O)(=O)/C=C/C#N)cc1,0.814%
16,CN(Cc1cnc2nc(N)nc(N)c2n1)c1ccc(C(=O)N[C@@H](CCC(=O)O)C(=O)O)cc1 [Abitrexate],-8.44%
17,CCCCC[C@H](CC(=O)NO)C(=O)N[C@H](C(=O)N1CCC[C@H]1CO)C(C)C [Actinonin],1.68%

row,Structure (SMILES),percent difference in area under dose-response curve
1,O=C(NCC1(c2nc(-c3ccccc3)cs2)CCOCC1)c1cccc(-c2noc(C(F)(F)F)n2)c1,0.481%
2,O=C(/C=C/c1cccc(S(=O)(=O)Nc2ccccc2)c1)NO [Belinostat],-13%
3,CC1=C(/C=C/C(C)=C/C=C/C(C)=C\C(=O)O)C(C)(C)CCC1 [Isotretinoin],-4.74%
4,Cc1cc(Nc2nc(N[C@@H](C)c3ncc(F)cn3)ncc2Cl)[nH]n1,-7.89%
5,CCN(CC)CCNC(=O)c1c(C)[nH]c(/C=C2\C(=O)Nc3ccc(F)cc32)c1C [Sunitinib_Malate],3.02%
6,CCN(CCCOc1ccc2c(Nc3cc(CC(=O)Nc4cccc(F)c4)[nH]n3)ncnc2c1)CCOP(=O)(O)O [Barasertib],-20.6%
7,COc1c(C)c2c(c(O)c1C/C=C(\C)CCC(=O)OCCN1CCOCC1)C(=O)OC2 [Mycophenolate_mofetil],-4.5%
8,O=C(CCCCCCCn1cc(-c2cccnc2)nn1)Nc1ccccc1-c1ccccc1,0.587%
9,C/C=C/C/C=C/CCC(=O)[C@H]1O[C@H]1C(N)=O [Cerulenin],-9.61%
10,CN(C)Cc1c(C(=O)NCCOc2ccc(C(=O)NO)cc2)oc2ccccc12,0.731%
11,CC[C@@H]1C(=O)N(C)c2cnc(Nc3ccc(C(=O)NC4CCN(C)CC4)cc3OC)nc2N1C1CCCC1,-23%
12,Cc1cccc(-c2[nH]c(C(C)(C)C)nc2-c2ccc3nccnc3c2)n1,-7.49%
13,O=C1c2c(O)ccc(O)c2C(=O)c2c(NCCNCCO)ccc(NCCNCCO)c21 [Mitoxantrone],-23.7%
14,CN(C)Cc1ccc(-c2nc3cccc4c3n2CCNC4=O)cc1,-5.91%
15,CN1CC[C@H](c2c(O)cc(O)c3c(=O)cc(-c4ccccc4Cl)oc23)[C@H](O)C1 [Flavopiridol],-2.56%
16,CCOc1ccn(-c2ccc(F)cc2)c(=O)c1C(=O)Nc1ccc(Oc2ccnc(N)c2Cl)c(F)c1,-1.99%
17,CC(C)[C@H](C(=O)Nc1ccc(C(=O)NO)cc1)c1ccccc1,-15.2%
